Experimental data from PubChem BioAssay AID1159580 (chemical genetic matrix, 2015).
“And” between values parts separate entries of the source, which are not always exact repeats. Identical values can stand only once. In all, about 5,500 compounds went through this assay and about 2,000 (36%) were called active. About 18% were inconclusive and are not listed. Cut-off read from the data, not from the text of the source: active = normalized growth mostly below about 0.91 (no sharp cut-off); inconclusive = no clear call, values can overlap the other calls; inactive = mostly above about 0.92. Some of the results follow.

Experiment: chemical genetic growth profiling, strain panel (AID 1159580);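 note: tested at 20 µM; growth read once vehicle control cultures reached saturation at 30 °C; 1 = growth at the plate median or of vehicle wells; lower values mean less growth of the strain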
Conditions: S. cerevisiae deletion strains, growth OD

Measured: normalized growth

C=C1CCC2C(CC2(C)C)C(=O)CCC1O (stereo unspecified)
inactive: locus YAL013W, strain DEP1, hits give low values 0.984 | locus YAL021C, strain ccr4, hits give low values 0.94 | locus YAL026C, strain drs2, hits give low values 0.996 | locus YAL030W, strain snc1, hits give low values 1 | locus YBL061C, strain skt5, hits give low values 0.999 | locus YBR009C, strain hhf1, hits give low values 0.987 | locus YBR021W, strain FUR4, hits give low values 1.02 | locus YBR023C, strain chs3, hits give low values 0.986 | locus YBR171W, strain sec66, hits give low values 1 | locus YBR229C, strain ROT2, hits give low values 1.01 | locus YBR231C, strain swc5, hits give low values 1.01 | locus YBR279W, strain paf1, hits give low values 0.995 | locus YCL011C, strain gbp2, hits give low values 0.984 | locus YCL016C, strain dcc1, hits give low values 0.983 | locus YCL029C, strain bik1, hits give low values 1 | locus YCL061C, strain MRC1, hits give low values 0.993 | locus YCL069W, strain vba3, hits give low values 0.999 | locus YCR088W, strain abp1, hits give low values 0.993 | locus YDL005C, strain med2, hits give low values 0.991 | locus YDL035C, strain GPR1, hits give low values 1 | locus YDL040C, strain nat1, hits give low values 1 | locus YDL074C, strain BRE1, hits give low values 1 | locus YDL101C, strain DUN1, hits give low values 1.03 | locus YDL134C, strain PPH21, hits give low values 1.04 | locus YDL185W, strain tfp1, hits give low values 1.03 | locus YDL192W, strain arf1, hits give low values 0.992 | locus YDR001C, strain nth1, hits give low values 0.976 | locus YDR069C, strain doa4, hits give low values 0.981 | locus YDR101C, strain arx1, hits give low values 0.995 | locus YDR137W, strain rgp1, hits give low values 0.985 | locus YDR159W, strain sac3, hits give low values 1.06 | locus YDR162C, strain NBP2, hits give low values 1.01 | locus YDR195W, strain ref2 0.968 | locus YDR297W, strain sur2, hits give low values 1.01 | locus YDR318W, strain mcm21, hits give low values 1 | locus YDR334W, strain swr1, hits give low values 0.988 | locus YDR335W, strain msn5, hits give low values 0.985 | locus YDR388W, hits give low values 1.02 | locus YDR392W, strain spt3, hits give low values 0.911 | locus YDR502C, strain sam2, hits give low values 1.04 | locus YEL003W, strain gim4, hits give low values 1 | locus YEL037C, strain rad23, hits give low values 0.993 | locus YEL061C, strain CIN8 (second series), hits give low values 0.993 | locus YEL061C, strain CIN8, hits give low values 1.02 | locus YER015W, strain faa2, hits give low values 0.981 | locus YER016W, strain bim1, hits give low values 1 | locus YER110C, hits give low values 1.02 | locus YER111C, strain swi4, hits give low values 0.997 | locus YER155C, strain BEM2 (second series), hits give low values 1.03 | locus YER155C, strain BEM2, hits give low values 1 | locus YER167W, strain BCK2, hits give low values 1 | locus YFR010W, strain ubp6, hits give low values 0.996 | locus YGL078C, strain dbp3, hits give low values 1.04 | locus YGL086W, strain mad1, hits give low values 1.02 | locus YGL167C, strain pmr1, hits give low values 0.975 | locus YGL173C, strain kem1, hits give low values 1 | locus YGL227W, strain vid30, hits give low values 0.985 | locus YGL240W, strain doc1, hits give low values 1 | locus YGL248W, strain PDE1, hits give low values 1.05 | locus YGL253W, strain hxk2, hits give low values 1.02 | locus YGR078C, strain PAC10, hits give low values 1.02 | locus YGR135W, strain pre9, hits give low values 1.08 | locus YGR229C, strain SMI1, hits give low values 0.945 | locus YGR252W, strain gcn5, hits give low values 1.08 | locus YHR013C, strain ard1, hits give low values 0.978 | locus YHR027C, strain rpn1, hits give low values 1 | locus YHR030C, strain SLT2, hits give low values 1.02 | locus YHR079C, strain IRE1 (second series), hits give low values 1.01 | locus YHR079C, strain IRE1, hits give low values 1.03 | locus YHR094C, strain hxt1, hits give low values 1.01 | locus YHR129C, strain ARP1, hits give low values 1.01 | locus YHR142W, strain chs7, hits give low values 0.979 | locus YHR200W, strain rpn10, hits give low values 1.03 | locus YIL066C, strain RNR3, hits give low values 1.02 | locus YIL073C, strain SPO22, hits give low values 1.09 | locus YIL125W, strain kgd1, hits give low values 1.01 | locus YIR030C, strain dcg1, hits give low values 1.01 | locus YJL092W, strain hpr5, hits give low values 0.988 | locus YJL095W, strain BCK1 (second series), hits give low values 0.987 | locus YJL095W, strain BCK1, hits give low values 1.08 and 1.04 | locus YJL115W, strain asf1, hits give low values 0.961 | locus YJL129C, strain trk1, hits give low values 0.984 | locus YJL134W, strain LCB3, hits give low values 1.01 | locus YJL154C, strain vps35, hits give low values 0.99 | locus YJL164C, strain tpk1, hits give low values 0.963 | locus YJL166W, strain qcr8, hits give low values 0.993
